# PubChem BioAssay AID2162 (National Center for Advancing Translational Sciences (NCATS), 2009)
# Records with an inconclusive call do not appear. Values without a mark were called inactive. Calls follow the shape of the dose curve; as a rule, active = well fitted inhibition curve with a large enough effect; inconclusive = small, poorly fitted or top-dose-only effect; inactive = flat fitted curve, though single readings scatter.
# Biological target: Polyunsaturated fatty acid lipoxygenase ALOX12 (Homo sapiens) (UniProt P18054)
# Test: Confirmation qHTS Assay for Inhibitors of 12-hLO (12-human lipoxygenase)
# Details: purified 12-hLO, xylenol orange absorbance; stronger effect = lower value
# From the text: Assay Provider: Holman, T.R., University of California, Santa Cruz Screening Center PI: Austin, Christopher P. Screening Center: NIH Chemical Genomics Center Human lipoxygenase 12hLO is a member of the closely related lipoxygenase family of enzymes which catalyze the site-specific oxidation of arachidonic acid to various hormone precursor molecules and as such is a candidate for drug development in a variety of disease areas, such as cancer and inflammation. Inhibition of 12hLO activity was screened by utilizing arachidonic acid as a substrate. The extent of hydroperoxide product formation was measured by a secondary chromogenic reaction in which xylenol orange (XO, Sigma-Aldrich, cat. number 39,818-7) reacts with the ferric ions produced from the reaction between the hydroperoxide and ferrous ions. The Fe(III)-XO complex is characterized with red-shifted absorbance at 560 nm. A purified preparation of human 12hLO was supplied by Professor Ted Holman, University of California, Santa Cruz. This assay includes some confirmation and follow-up compounds for related primary screening assay AID 1452.
# Assay Protocol: Buffer: 25 mM Hepes pH 7.0, 0.01% Triton X-100. […] The absorbance at 405 and 573 nm were measured using ViewLux (Perkin-Elmer) High-throughput CCD imager and absorbance protocol settings. The 573-to-405 absorbance ratio was used to compute reaction progress.
# Sequence of Polyunsaturated fatty acid lipoxygenase ALOX12 (Homo sapiens) (P18054 whole entry, looked up): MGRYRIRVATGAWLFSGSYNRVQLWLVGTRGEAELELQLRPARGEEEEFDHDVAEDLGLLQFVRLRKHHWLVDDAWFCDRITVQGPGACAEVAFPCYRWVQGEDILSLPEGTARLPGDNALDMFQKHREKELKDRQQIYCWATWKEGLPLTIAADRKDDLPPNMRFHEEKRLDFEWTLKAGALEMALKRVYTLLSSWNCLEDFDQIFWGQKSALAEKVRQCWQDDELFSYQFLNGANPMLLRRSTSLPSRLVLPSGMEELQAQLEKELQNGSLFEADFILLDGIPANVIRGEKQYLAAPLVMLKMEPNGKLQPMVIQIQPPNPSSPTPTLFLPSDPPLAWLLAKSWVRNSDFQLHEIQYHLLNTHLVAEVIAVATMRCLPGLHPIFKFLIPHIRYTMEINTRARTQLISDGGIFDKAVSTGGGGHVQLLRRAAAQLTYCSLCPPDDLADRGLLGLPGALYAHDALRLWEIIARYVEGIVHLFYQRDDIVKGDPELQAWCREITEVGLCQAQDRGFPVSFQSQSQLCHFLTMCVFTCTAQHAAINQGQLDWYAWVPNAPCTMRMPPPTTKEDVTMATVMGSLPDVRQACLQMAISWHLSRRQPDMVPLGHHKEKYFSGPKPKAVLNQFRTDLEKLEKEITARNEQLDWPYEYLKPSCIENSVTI
smiles,measurement,value
CCC(C)C(=O)c1c(O)c(C)c2oc3c(C)c(O)c(C(=O)C(C)CC)c(O)c3c2c1O (stereo unspecified),"activity change, negative = inhibition",-25.9%
